NPC1 prom act: activators of NPC1 promoter; hit rate 2.4% among 320,000; Potency, µM (highest dose often 9.22 µM), for inactives: top-dose activation, hits mostly activators; Huh7 NPC1 promoter luciferase reporter, 24 h; also: % of control where 0% means no effect; nearly all actives have a fitted effect of over 60% in size
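Readout is luciferase luminescence, reflecting NPC1 promoter activation in stably transfected Huh7 cells after 24 h compound exposure at 37 °C in reduced-serum medium with 10% FBS.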
SMN2 splice enh: SMN2 splice variant enhancement; HEK293 SMN2-luciferase splicing reporter, luminescence, 30-36 h; Potency, µM (highest dose often 46.1 µM), for the others: at the top dose activity change, positive = activation, actives largely listed as activators; hit rate 2.8% among 210,000; AID 1458; also: % of control where 0% means no effect; nearly all actives have a fitted effect of over 55% in size
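HEK293 cells carry an SMN2 minigene-luciferase reporter in which exon 7 inclusion puts luciferase in frame. Cells were seeded at 2000 cells/well, attached for 10-12 hours, then exposed to compounds for 30-36 hours at 37C before ONE-Glo luminescence.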
Rab9 promoter act: Rab9 promoter activation; Huh7 Rab9 promoter-luciferase reporter, luminescence, 24 h; Potency, µM (top dose mostly 9.22 µM), inactives show at the highest dose activation, negative = inhibition, most hits filed as activators; hit rate 2.8% among 320,000; AID 485297; also: % of control where 0% means no effect; nearly all actives have a fitted effect of over 60% in size
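Cells were plated at 1500 per well in reduced-serum medium with 10% FBS and left 2 h. Compound in DMSO was then added for 24 h at 37 °C. Reporter signal was read by luminescence after 10 min with luciferase detection reagent.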
FLuc counter: counter-screen for miR-21 project: firefly luciferase inhibitors or activators. Potency, µM (top dose mostly 57.5 µM), inactives show at the highest dose activity change, negative = inhibition, most hits filed as inhibitors. hit rate 6.9% among 360,000. AID 588342. purified FLuc, Km substrates, luminescence inhibition;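 also: plate controls were vehicle for no effect and reference inhibitor for full effect; nearly all actives have a fitted effect of over 55% in size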
Target sequence (P08659 whole entry, looked up): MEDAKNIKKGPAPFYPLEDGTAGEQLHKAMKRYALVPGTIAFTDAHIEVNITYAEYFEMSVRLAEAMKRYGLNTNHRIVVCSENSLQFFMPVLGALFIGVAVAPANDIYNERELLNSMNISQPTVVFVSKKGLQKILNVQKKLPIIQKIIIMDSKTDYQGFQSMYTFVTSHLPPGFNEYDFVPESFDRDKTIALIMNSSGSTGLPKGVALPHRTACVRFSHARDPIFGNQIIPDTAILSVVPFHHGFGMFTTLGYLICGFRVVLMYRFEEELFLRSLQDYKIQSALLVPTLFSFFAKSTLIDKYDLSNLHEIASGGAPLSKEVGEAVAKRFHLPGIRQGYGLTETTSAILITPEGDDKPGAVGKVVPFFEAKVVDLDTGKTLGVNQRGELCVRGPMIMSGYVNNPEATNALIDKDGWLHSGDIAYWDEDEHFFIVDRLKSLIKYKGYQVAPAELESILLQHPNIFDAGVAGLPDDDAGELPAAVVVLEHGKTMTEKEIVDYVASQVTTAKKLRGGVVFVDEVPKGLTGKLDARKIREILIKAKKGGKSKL
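Purified P. pyralis luciferase, 10 nM final, with Km-level 10 uM D-luciferin and 10 uM ATP in 50 mM Tris acetate pH 7.5, 10 mM Mg acetate, 0.01% Tween-20, 0.05% BSA; 6-point qHTS titration about 60 µM downward; luminescence read.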
p53 reactivator: re-activators of mutant p53 | hit rate 0.063% among 320,000 | H1299 p53-A138V BP100-luciferase reporter, luminescence, 24 h | Potency, µM (highest dose often 92.2 µM), without a hit: at the top dose activity change, positive = activation, actives largely listed as activators; also: % of control where 0% means no effect; nearly all actives have a fitted effect of over 45% in size
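H1299 (p53-null), stable ts p53-A138V + BP100-Luc; 1000 cells/well, Opti-MEM/10% FBS; cpd 4 pt, 1:5; 24 h, 37 deg C, 5% CO2; detection reagent 10 min RT; luminescence.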
ELG1 genotoxic: genotoxicity induction in ELG1-luciferase HEK293T cells; hit rate 1.3% among 330,000; HEK293T ELG1-luciferase reporter, luminescence, 16 h; AID 504466; Potency, µM (doses to about 46 µM), for the others: top-dose activity change, positive = activation, usual class: activators; also: % of control where 0% means no effect; nearly all actives have a fitted effect of over 60% in size
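Screening used a luciferase reporter fused to human ELG1 in HEK293T cells. Luminescence was read on a CCD plate imager after 16 hr exposure and 30 min ONE-Glo incubation.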
An asterisk follows results filed as active; ? = inconclusive; . = no result given; [ ] = remark or other dose. Shown are actives, neighbours in structure and some others; about 7.4% of the full set was active somewhere. Calls follow the shape of the dose curve; as a rule, active = well fitted curve in the direction sought with a large enough effect; inconclusive = small, poorly fitted or top-dose-only effect, or another doubt; inactive = no such curve, though single readings can be large; an effect the other way counts as inactive or inconclusive. Potency is read from the fitted curve at half-maximal effect.

SMILES	NPC1 prom act	SMN2 splice enh	Rab9 promoter act	FLuc counter	p53 reactivator	ELG1 genotoxic
COc1cc(C)ccc1OCc1cc(C(=O)NCCN2CCCC(O)C2)no1 (stereo not given)	-2.3%	.	4.6%	?	-1.0%	0.8%
COC(=O)c1ccc(OCc2cc(=O)n3ccsc3n2)cc1	?	14.1µM*	?	?	?	25.2%
O=C(N/N=C/c1ccc(N2CCOCC2)s1)c1ccccc1Br	10.5%	15.3%	26.1%	?	19.1%	4.7%
O=C(N/N=C/c1c(F)cccc1Cl)C1CC1	-5.8%	.	-0.8%	1.6%	-2.3%	0.1%
CCOC(=O)c1ccc(N2C(=O)c3[nH]nc(-c4ccccc4)c3C2c2ccc(CC)cc2)cc1 (stereo not given)	.	-78.3%	.	-2.2%	.	.
Cc1c(C(=O)OCCN2CCCCC2)oc2ccccc12	-0.3%	1.4%	4.6%	19µM*	1.9%	1.6%
O=C(Nc1cccc(F)c1)N1CC[C@@]2(CCCN(C(=O)c3cnccn3)C2)C1	.	-10.2%	.	.	.	.
N=C1/C(=C\c2ccc(-c3cc(Cl)cc(Cl)c3)o2)C(=O)N=C2SC=C(c3ccccc3)N12	0.4%	-16.9%	-0.1%	9.3%	-11.7%	-3.8%
COc1cccc(NC(=O)CCc2nc3c(C)nn(-c4ccc(C)cc4)c3n(C)c2=O)c1	.	.	.	-1.7%	.	.
CN1CCN(c2ccncc2S(=O)(=O)N2CCN(C)CC2)CC1	.	0.7%[9.22 µM]	.	.	.	.
O=C(OCC(=O)N1CCN(C(=O)c2ccco2)CC1)c1cn(-c2ccccc2)nc1-c1ccccc1	1.5%	-10.7%	-3.5%	16.9µM*	-4.2%	-4.1%
Cc1ccc(NC(=O)c2cn(-c3cccc(C)n3)cn2)cc1	2.82µM*	?	3.55µM*	?	27.5%	?
COc1cccc2cc(C(=O)OCc3ccccc3)c(=O)oc12	1.7%	.	10.8%	6.01µM*	.	4.0%
CC(=O)Nc1ccc2c(c1)nc(CCNC(=O)c1ccco1)n2C	0.7%	.	0.8%	-2.2%	3.6%	-0.1%
CCCCNc1nc(Nc2ccc(C)c(Cl)c2)c2cnn(C)c2n1	-3.1%	.	-5.2%	0.1%	-2.0%	-4.6%
Nc1c(C(=O)Nc2ccc(Cl)cc2)oc2ccccc12	1.41µM*	23.7%	2.51µM*	2.69µM*	?	2.31µM*
Cc1ccccc1-c1noc(-c2ccc(NCc3cccnc3)c([N+](=O)[O-])c2)n1	.	.	.	-13.8%	.	.
C/C(=N\NC(=O)c1ccccc1[N+](=O)[O-])c1c(O)cc(C)oc1=O	0.8%	-23.6%	-8.9%	-0.9%	-0.5%	-0.1%
COc1ccc2nc(NC(=O)c3ccc(-c4cccc([N+](=O)[O-])c4)o3)sc2c1	0.6%	-13.6%	6.9%	-5.3%	?	4.5%
CCc1cccc(C)c1NC(=O)C1C2CCC(O2)C1C(=O)O (stereo not given)	1.1%	7.3%	-5.8%	0.0%	-0.2%	-3.8%
COc1cc(/C=N/NC(=O)Cc2csc(N3CCOCC3)n2)cc(OC)c1O	0.2%	5.9%	0.0%	15.1µM*	-1.5%	0.0%
N#Cc1cc2c(nc1SCc1nc3ccccc3[nH]1)CCC2	0.316µM*	8.91µM*	0.708µM*	1.35µM*	.	?
C/C=C(\C)CN1CCCC(N(C)CCc2ccc(OC)c(OC)c2)C1 (stereo not given)	-3.9%	.	-4.9%	-0.3%	.	-3.4%
CC(=O)Nc1ccc(NC(=O)CSc2ccc(-c3ccc4c(c3)OCO4)nn2)cc1	25.7%	?	24.2%	-19.3%	25.7%	?
Cc1cc(-n2c(C)nc3ccccc3c2=O)ccc1NC(=O)C(F)(F)F	.	.	.	-0.7%	.	.
SMILES	NPC1 prom act	SMN2 splice enh	Rab9 promoter act	FLuc counter	p53 reactivator	ELG1 genotoxic
O=C(NC1CCCC1)c1c[nH]c2ccc(S(=O)(=O)Nc3cccc(C(F)(F)F)c3)cc2c1=O	.	-59.9%	.	?	.	.
Cc1sc(N)nc1-c1ccc2c(c1)OCCO2	23.4%	.	8.1%	?	.	2.0%
Cc1cn2c(=O)cc(COc3cccc(NC(=O)c4ccccc4Cl)c3)nc2s1	.	4.6%	.	-9.7%	.	.
COc1ccc(CNC(=O)Nc2cccc(Cl)c2)cc1	2.51µM*	.	?	?	23.4%	?
CCOCC(=O)Nc1ccc(OCc2ccccc2)cc1	19.8%	?	?	16.9µM*	4.9%	?
CC(C)Oc1ccc(C(=O)Nc2ccc(NC(=O)c3ccco3)c(Cl)c2)cc1	?	-9.8%	?	0.536µM*	-2.4%	2.0%
CC(C)c1ccccc1NCC(=O)N1CCN(Cc2ccccc2)CC1	0.5%	.	0.5%	-0.9%	-1.2%	-7.6%
Cn1cnc([N+](=O)[O-])c1[Se]c1nc(N)nc2c1ncn2[C@@H]1O[C@@H](CO)[C@H](O)[C@@H]1O	.	5.9%[9.22 µM]	.	.	.	.
Cc1cccc(CNC(=O)c2ccc3nc(Cc4ccccc4F)oc3c2)n1	3.55µM*	.	3.55µM*	26.9µM*	?	?
COc1ccc(-c2nc3sc(CCNC(=O)c4cc(OC)c(OC)c(OC)c4)c(C)n3n2)cc1	.	.	.	10.7µM*	.	.
Cc1sc(N/N=C/c2cccs2)nc1-c1ccccc1	18.2%	-18.8%	?	10.7µM*	?	?
O=C(COC(=O)c1cc2ccccc2oc1=O)Nc1ccc(F)cc1F	2.24µM*	.	2.51µM*	7.57µM*	28.8%	?
CC(=O)OCc1ccco1	.	-1.3%	.	.	.	.
Clc1ccccc1-c1ncc(-c2ccccc2)o1	2.51µM*	.	2.82µM*	1.35µM*	.	4.61µM*
O=C(CSc1nnc(NC(=O)c2ccccc2[N+](=O)[O-])s1)NCC1CCCO1 (stereo not given)	5.6%	.	3.9%	16.9µM*	7.3%	2.4%
COc1cc(SC)ccc1C(=O)Nc1ccc(Cl)cn1	0.891µM*	.	0.891µM*	0.0757µM*	-8.5%	?
CC(C)NC(=O)NC(=O)COc1ccc(Br)cc1Br	1µM*	2.51µM*	2µM*	1.2µM*	?	3.26µM*
COc1ccc(-c2nc3sc(CCNC(=O)c4ccco4)c(C)n3n2)cc1	.	.	.	21.3µM*	.	.
CCCCCn1nc(C)c(/C=N\NC(=O)c2cc(C)oc2C)c1C	12.5%	5.2%	12.3%	19µM*	21.4%	2.2%
O=C(/C=C/c1ccccc1)c1ccc2c(c1)OCCCCO2	1µM*	?	1.12µM*	0.379µM*	?	?
O=C(CNC(=O)c1ccccc1Cl)OCc1cc(=O)n2nc(C3CC3)sc2n1	.	.	.	4.0%	.	.
O=C(O)c1ccc(-c2cccc([N+](=O)[O-])c2)o1	-0.8%	.	-0.3%	-15.8%	-0.8%	-2.7%
C=CCn1c(N)c(C(=O)Nc2ccc(C)cc2)sc1=S	?	20.4%	2.82µM*	1.2µM*	8.8%	?
COC(=O)CCC(=O)OC1(C)C(=O)C=C2C=C(c3ccc(C#N)cc3)OC=C2C1=O (stereo not given)	.	6.6%	.	.	.	.
O=C(CSc1nc2c(c(=O)[nH]1)CCCC2)Nc1cccc(O)c1	.	.	.	-0.5%	.	.

Bioassay records from PubChem BioAssay.
